Experiments:
Assay in all cases: log2 ratio of Biotin-Ahx-Ub-VS probe labelling (fragment/DMSO); higher = less target engagement (more negative = stronger competition), active = hit call of the paper (q ≤ 0.05, log2 ratio ≤ -1)
Conditions in all cases: compound concentration: 200 uM; treatment time: 3 h
[1] = target: USP34 (UniProt Q70CQ2)
Outline: (§1)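 HEK293T lysate in Tris/CHAPS/IGEPAL buffer with protease inhibitors (495 µg per sample) was given fragment at 200 µM or vehicle for 3 h, in triplicate. It then received Biotin-Ahx-Ub-VS at 0.5 µM final for 1 h. Labelled DUBs were NeutrAvidin-enriched, digested with LysC and trypsin, and run by diaPASEF LC-MS/MS. Values are average log2 fragment/vehicle ratios by unpaired t-test on global-median-normalised Spectronaut quantities of proteins with ≥2 unique peptides.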

[2] = target: T1, USP36 (UniProt Q9P275)
T1 sequence (whole entry): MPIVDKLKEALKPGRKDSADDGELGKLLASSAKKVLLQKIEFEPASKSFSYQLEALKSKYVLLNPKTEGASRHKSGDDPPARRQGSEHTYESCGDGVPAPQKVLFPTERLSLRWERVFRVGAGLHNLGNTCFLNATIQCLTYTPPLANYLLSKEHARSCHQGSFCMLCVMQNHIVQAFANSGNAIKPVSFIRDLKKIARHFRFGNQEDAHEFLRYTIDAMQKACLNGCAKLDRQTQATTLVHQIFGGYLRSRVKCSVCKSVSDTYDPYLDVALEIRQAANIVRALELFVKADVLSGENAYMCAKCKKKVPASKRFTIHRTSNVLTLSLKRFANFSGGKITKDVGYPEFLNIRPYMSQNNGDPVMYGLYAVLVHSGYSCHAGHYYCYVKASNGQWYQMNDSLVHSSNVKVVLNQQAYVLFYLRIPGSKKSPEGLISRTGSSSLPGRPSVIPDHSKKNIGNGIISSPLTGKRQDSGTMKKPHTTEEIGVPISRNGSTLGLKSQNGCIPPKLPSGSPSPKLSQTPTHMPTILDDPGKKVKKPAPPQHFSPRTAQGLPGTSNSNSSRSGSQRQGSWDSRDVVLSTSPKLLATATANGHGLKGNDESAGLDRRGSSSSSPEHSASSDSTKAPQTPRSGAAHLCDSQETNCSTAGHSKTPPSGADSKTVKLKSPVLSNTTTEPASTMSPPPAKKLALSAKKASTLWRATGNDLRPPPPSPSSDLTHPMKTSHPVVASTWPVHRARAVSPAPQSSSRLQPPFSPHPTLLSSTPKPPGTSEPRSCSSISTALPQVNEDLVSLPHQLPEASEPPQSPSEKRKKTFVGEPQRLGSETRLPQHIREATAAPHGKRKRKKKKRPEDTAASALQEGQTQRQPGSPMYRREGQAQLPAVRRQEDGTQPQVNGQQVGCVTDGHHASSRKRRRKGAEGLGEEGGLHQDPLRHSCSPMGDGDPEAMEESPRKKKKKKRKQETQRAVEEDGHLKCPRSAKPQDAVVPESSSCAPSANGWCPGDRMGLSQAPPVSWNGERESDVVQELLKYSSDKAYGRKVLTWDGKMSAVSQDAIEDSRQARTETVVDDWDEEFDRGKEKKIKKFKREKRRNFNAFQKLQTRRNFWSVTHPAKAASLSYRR
Outline: as §1

[3] = target: T2, USP38 (UniProt Q8NB14)
T2 sequence (whole entry): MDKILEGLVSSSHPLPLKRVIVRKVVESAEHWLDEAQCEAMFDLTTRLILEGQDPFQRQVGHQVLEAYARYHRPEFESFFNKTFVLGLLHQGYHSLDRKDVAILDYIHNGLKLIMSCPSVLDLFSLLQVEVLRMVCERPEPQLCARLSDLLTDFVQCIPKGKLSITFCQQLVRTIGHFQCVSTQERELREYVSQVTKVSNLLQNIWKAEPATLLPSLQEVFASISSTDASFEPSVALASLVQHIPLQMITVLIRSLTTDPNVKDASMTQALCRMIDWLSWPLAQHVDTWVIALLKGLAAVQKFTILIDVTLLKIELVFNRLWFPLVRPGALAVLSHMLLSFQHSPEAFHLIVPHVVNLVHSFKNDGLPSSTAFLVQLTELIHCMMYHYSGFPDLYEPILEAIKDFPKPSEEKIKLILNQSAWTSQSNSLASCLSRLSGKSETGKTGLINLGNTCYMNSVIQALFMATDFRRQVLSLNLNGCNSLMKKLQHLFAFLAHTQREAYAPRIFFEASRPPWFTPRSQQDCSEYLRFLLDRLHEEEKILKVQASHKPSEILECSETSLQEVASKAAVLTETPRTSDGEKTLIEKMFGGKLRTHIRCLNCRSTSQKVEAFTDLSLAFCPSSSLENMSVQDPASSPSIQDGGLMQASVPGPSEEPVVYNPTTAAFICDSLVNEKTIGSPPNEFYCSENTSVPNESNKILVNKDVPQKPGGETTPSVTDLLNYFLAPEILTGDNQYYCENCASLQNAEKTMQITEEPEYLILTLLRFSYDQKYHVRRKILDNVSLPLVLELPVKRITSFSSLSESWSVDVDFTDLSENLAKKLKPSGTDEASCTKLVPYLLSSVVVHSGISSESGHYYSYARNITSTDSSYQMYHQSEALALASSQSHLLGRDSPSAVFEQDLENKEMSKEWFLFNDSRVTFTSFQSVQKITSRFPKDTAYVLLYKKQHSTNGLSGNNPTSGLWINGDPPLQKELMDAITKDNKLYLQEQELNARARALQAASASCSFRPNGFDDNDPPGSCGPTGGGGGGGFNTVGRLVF
Outline: as §1

[4] = target: T3, USP39 (UniProt Q53GS9)
T3 sequence (whole entry): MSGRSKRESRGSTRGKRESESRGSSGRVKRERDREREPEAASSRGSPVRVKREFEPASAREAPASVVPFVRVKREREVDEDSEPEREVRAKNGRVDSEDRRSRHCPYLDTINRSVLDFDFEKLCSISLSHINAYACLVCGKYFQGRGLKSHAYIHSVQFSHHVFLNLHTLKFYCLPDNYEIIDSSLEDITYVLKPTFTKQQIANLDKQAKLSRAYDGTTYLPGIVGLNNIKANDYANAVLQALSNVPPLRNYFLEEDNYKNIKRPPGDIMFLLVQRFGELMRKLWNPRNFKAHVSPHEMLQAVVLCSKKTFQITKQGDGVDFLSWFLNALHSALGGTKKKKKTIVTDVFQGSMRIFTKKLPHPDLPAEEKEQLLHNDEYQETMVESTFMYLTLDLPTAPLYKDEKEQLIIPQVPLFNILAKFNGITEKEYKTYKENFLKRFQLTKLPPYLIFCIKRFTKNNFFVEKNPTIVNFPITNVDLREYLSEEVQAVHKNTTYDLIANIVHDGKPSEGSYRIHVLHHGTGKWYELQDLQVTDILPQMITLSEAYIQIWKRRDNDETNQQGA
Outline: as §1

[5] = target: T4, USP4 (UniProt Q13107)
T4 sequence (whole entry): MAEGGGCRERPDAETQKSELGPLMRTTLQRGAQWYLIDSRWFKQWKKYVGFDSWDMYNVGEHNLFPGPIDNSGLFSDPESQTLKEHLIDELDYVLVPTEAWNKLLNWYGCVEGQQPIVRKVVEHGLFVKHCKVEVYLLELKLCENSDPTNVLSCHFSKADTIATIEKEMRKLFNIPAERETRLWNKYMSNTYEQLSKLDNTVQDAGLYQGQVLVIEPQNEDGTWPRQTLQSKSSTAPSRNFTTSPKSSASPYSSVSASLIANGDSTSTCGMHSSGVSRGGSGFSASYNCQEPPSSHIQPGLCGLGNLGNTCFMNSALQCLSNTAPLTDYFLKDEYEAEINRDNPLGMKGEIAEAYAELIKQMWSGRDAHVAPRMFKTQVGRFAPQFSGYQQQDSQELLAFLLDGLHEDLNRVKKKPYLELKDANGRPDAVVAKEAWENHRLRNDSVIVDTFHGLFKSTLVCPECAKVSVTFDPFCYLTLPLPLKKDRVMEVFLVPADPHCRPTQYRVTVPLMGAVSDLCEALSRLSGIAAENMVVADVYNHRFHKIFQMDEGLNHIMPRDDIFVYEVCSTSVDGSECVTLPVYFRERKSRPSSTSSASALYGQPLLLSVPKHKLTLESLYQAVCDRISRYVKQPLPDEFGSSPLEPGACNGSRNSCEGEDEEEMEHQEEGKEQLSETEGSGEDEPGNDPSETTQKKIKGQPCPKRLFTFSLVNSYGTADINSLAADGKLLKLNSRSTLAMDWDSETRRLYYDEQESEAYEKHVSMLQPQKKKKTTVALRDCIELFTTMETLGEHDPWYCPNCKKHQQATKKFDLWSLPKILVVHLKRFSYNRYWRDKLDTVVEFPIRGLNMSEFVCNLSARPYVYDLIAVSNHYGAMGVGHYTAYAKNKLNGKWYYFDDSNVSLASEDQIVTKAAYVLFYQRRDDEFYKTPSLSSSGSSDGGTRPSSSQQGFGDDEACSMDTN
Outline: as §1

Measured: log2 ratio of Biotin-Ahx-Ub-VS probe labelling

Sequence of USP34 (Q70CQ2 whole entry, the tested form may be a part): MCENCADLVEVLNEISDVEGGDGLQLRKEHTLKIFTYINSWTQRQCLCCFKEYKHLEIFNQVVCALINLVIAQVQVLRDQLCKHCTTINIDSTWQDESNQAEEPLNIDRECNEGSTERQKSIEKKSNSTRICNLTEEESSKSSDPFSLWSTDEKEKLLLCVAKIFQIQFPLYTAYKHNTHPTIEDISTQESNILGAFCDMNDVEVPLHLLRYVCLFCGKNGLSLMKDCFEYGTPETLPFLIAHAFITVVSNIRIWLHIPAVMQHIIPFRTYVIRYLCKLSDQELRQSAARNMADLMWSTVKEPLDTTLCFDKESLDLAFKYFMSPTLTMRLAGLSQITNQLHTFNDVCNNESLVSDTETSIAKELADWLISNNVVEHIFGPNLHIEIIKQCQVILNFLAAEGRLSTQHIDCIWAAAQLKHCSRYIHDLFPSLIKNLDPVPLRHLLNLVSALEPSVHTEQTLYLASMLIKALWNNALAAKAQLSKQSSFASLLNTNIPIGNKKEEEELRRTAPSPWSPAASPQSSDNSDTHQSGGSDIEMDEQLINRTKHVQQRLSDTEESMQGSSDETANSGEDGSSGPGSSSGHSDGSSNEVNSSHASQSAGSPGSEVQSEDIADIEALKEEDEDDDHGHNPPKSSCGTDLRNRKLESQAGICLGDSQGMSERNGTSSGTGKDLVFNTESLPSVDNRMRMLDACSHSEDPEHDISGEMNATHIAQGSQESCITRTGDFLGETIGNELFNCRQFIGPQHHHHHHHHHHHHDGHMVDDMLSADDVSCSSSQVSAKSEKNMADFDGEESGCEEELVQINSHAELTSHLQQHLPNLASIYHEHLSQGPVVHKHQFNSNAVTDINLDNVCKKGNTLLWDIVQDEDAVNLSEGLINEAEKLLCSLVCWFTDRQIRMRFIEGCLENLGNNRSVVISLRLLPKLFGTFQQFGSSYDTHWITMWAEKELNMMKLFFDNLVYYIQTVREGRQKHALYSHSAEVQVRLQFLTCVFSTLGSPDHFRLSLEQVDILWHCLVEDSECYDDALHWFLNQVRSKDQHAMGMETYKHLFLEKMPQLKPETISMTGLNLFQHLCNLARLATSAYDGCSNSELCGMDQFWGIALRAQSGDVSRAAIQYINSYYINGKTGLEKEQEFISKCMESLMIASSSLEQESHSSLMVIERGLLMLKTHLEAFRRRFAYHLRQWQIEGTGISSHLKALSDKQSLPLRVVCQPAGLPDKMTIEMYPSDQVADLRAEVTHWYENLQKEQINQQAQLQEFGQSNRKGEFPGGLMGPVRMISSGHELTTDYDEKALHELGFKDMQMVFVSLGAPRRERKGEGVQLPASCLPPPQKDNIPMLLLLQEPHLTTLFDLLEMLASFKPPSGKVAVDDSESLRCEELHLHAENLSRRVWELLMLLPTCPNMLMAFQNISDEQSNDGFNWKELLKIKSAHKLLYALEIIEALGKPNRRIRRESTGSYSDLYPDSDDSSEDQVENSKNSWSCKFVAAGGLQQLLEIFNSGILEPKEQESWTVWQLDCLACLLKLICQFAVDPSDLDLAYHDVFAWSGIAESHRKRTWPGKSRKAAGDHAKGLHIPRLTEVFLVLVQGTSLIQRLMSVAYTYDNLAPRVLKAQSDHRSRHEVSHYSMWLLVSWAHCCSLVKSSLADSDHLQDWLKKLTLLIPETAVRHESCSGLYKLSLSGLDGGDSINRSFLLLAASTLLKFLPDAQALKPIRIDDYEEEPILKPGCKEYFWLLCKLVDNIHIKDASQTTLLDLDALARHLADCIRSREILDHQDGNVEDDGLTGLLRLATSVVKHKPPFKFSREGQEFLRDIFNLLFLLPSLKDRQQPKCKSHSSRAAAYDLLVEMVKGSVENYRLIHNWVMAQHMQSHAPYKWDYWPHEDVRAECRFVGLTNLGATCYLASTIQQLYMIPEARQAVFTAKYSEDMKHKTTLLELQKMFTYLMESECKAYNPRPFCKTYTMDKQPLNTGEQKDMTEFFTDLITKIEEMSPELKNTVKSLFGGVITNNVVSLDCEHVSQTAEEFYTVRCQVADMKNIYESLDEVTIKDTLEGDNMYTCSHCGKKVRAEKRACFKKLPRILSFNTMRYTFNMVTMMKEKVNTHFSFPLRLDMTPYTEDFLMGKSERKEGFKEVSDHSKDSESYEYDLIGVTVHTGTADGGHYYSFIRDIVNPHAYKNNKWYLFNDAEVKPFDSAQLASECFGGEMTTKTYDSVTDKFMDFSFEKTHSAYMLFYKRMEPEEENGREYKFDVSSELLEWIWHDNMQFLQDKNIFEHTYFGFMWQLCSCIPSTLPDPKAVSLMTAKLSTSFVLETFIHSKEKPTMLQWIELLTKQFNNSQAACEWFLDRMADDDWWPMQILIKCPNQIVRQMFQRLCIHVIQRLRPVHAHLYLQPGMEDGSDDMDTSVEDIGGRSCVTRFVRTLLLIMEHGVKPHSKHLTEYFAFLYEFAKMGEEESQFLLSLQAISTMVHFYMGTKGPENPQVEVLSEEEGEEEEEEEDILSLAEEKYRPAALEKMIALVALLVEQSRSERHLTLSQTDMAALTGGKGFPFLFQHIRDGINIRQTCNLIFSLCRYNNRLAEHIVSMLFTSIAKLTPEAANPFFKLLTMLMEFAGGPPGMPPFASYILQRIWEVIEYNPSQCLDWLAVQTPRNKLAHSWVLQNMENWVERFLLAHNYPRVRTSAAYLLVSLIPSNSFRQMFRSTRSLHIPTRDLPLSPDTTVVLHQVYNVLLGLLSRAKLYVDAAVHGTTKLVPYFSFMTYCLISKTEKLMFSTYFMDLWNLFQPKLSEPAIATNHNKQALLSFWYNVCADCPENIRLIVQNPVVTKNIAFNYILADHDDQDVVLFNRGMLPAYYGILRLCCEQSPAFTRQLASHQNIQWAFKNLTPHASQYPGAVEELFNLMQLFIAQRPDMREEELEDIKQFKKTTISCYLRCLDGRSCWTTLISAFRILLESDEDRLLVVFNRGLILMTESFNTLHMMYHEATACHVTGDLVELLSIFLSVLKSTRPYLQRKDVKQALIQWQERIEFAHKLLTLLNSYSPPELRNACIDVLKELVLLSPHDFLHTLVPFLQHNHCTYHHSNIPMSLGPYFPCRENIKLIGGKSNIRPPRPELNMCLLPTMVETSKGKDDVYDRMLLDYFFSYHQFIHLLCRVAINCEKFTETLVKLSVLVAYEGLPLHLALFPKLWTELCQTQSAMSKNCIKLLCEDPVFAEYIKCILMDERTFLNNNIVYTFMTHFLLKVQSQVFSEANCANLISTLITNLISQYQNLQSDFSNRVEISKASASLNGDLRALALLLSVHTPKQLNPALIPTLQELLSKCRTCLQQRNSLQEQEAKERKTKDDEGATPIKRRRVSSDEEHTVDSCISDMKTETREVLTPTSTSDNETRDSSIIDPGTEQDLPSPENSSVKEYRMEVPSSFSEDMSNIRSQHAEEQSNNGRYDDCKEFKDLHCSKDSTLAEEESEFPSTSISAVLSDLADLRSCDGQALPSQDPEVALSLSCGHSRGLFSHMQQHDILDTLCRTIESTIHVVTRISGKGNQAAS

Cc1cccc(C(CNC(=O)CCl)N2CCOCC2)c1.Cl (stereo not given)
inactive: [1] -0.0673 | [2] 0.0549 | [3] -0.0229 | [4] -0.116 | [5] -0.165

Source: the supplement of paper PMC11732987, “Enantioselective OTUD7B fragment discovery through chemoproteomics screening and high-throughput optimisation” (Communications Chemistry, 2025)
